Common to all, as to test: DAPPL (digital affinity profiling via proximity ligation, sequencing); 10 mM Tris-HCl pH 7.5, 50 mM NaCl, 1 mM DTT, 4% glycerol, room temperature, 30 min; GST-TFs on glutathione beads, 16-mer random dsDNA library, 0.1% formaldehyde crosslink after washing; high values mean tight binding
Holding throughout (settings): protein: recombinant; tags: N-terminal GST; dsDNA, one strand shown

In one assay the target is T1, FLI1 (Homo sapiens, UniProt Q01543 1-452).
T1 sequence: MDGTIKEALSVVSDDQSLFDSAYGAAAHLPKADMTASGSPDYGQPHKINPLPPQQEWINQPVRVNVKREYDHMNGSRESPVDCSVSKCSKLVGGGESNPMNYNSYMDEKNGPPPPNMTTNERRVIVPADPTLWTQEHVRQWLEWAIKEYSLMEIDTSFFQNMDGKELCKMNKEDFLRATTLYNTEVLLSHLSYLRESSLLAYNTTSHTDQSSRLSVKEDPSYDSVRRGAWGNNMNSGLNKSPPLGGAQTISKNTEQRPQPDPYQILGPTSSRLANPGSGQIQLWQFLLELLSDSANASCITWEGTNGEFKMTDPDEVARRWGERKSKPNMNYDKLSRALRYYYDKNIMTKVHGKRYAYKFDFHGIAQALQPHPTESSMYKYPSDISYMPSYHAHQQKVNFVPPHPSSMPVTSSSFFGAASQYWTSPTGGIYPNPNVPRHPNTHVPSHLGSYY
A digest of the protocol: (§1)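 A tag-only sample was pooled with DNA-barcoded human transcription factors that had been expressed in yeast as GST fusions and captured on glutathione beads. The pools were incubated for 30 min at room temperature with 200 nmole of a random double-stranded 16-mer DNA library in Tris/NaCl/DTT/glycerol buffer, then washed, crosslinked with 0.1% formaldehyde, proximity-ligated (BsaI/T4 ligase, 1 h, 37 °C), PCR-amplified and sequenced on an Illumina NextSeq500. Binding signal is each hexamer's read frequency for a factor divided by its frequency for the tag-only sample.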

The target of a further assay is T2, ELK1 (Homo sapiens, UniProt P19419 1-428).
T2 sequence: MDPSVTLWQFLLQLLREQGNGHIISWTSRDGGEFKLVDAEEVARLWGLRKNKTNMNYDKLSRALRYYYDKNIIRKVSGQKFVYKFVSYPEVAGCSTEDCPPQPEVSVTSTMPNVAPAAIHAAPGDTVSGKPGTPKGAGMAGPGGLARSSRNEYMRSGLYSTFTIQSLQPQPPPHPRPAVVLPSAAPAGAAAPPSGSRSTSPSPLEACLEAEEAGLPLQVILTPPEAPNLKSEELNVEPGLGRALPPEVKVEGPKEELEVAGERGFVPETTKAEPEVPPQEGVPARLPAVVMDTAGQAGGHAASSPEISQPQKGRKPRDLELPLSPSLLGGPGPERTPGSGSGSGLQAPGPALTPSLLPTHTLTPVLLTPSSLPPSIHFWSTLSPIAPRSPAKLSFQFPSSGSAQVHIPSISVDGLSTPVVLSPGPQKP
An outline of the steps: as §1

The target of a further assay is T3, GABPA (Homo sapiens, UniProt Q06546 1-454).
T3 sequence: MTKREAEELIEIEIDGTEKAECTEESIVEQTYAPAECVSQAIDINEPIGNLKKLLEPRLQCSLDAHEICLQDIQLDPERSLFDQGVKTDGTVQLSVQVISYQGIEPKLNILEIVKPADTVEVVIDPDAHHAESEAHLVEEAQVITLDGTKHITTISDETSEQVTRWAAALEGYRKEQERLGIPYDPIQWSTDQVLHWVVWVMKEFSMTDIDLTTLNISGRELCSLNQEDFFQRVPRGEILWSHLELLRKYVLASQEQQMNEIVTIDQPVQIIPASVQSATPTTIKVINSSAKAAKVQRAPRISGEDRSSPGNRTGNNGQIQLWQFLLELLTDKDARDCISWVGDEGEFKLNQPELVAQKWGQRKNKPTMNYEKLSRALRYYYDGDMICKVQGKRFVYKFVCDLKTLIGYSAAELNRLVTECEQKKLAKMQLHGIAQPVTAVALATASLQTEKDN
A digest of the protocol:
as §1

Another assay concerns the target T4, ERG (Homo sapiens, UniProt P11308 1-479).
T4 sequence: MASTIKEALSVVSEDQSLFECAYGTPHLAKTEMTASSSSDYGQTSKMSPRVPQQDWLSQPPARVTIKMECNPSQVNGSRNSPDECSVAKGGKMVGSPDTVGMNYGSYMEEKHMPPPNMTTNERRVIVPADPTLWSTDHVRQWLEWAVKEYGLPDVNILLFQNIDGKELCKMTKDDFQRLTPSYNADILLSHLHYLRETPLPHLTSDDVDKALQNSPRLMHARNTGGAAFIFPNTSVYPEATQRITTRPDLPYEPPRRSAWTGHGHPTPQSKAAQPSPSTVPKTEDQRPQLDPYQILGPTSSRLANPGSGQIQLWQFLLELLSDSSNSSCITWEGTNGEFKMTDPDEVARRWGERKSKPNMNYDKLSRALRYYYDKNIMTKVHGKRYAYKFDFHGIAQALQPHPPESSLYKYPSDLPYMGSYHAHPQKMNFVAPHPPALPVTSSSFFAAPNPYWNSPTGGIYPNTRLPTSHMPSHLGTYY
An outline of the steps: as §1

The target in another assay is ELF1 (Homo sapiens, UniProt P32519 1-619). An outline of the steps:
as §1

A further assay concerns the target T5, EHF (Homo sapiens, UniProt Q9NZC4 1-300).
T5 sequence: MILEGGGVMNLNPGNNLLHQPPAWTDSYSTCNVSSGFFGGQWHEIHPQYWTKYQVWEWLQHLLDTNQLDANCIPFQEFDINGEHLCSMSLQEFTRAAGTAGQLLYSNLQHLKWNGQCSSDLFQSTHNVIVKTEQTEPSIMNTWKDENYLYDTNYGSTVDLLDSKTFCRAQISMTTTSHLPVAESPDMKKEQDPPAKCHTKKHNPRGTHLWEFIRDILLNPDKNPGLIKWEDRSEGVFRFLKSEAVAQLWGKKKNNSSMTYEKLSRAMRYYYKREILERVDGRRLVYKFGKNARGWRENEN
An outline of the steps:
as §1

Another assay deals with SPI1 (Homo sapiens, UniProt P17947 1-270). A digest of the protocol:
as §1

The target in a further assay is SPIB (Homo sapiens, UniProt Q01892 1-262). An outline of the steps:
as §1

For another assay, the target named is T6, FEV (Homo sapiens, UniProt Q99581 1-238).
T6 sequence: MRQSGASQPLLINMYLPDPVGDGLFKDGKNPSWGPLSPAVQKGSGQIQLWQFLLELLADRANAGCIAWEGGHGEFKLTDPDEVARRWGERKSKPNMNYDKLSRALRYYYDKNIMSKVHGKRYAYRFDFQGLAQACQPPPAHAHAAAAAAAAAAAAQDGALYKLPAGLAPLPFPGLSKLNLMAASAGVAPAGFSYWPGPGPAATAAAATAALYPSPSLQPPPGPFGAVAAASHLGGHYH
A digest of the protocol:
as §1

A further assay deals with ETV5 (Homo sapiens, UniProt P41161 1-510). A digest of the protocol: as §1
Sequence of ETV5 (P41161 whole entry): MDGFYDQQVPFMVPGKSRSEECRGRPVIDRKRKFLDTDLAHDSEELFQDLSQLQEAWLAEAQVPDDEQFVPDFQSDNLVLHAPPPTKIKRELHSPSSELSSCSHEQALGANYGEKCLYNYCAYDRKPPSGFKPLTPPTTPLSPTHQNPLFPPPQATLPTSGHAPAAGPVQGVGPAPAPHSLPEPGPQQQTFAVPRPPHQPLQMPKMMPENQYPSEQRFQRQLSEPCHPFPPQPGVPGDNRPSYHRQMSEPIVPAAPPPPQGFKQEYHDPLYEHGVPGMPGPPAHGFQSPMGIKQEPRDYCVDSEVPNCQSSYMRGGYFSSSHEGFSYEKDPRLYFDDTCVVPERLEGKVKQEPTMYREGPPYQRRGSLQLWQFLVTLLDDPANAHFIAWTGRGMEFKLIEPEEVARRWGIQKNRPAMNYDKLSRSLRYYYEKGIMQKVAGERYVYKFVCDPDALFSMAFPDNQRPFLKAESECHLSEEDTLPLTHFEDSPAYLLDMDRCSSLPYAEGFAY
A further assay has as its target ELF4 (Homo sapiens, UniProt Q99607 1-663). An outline of the steps:
as §1

The target of the next assay is ETV1 (Homo sapiens, UniProt P50549 1-477). An outline of the steps:
as §1

The target in the next assay is T7, ERF (Homo sapiens, UniProt P50548 1-548).
T7 sequence: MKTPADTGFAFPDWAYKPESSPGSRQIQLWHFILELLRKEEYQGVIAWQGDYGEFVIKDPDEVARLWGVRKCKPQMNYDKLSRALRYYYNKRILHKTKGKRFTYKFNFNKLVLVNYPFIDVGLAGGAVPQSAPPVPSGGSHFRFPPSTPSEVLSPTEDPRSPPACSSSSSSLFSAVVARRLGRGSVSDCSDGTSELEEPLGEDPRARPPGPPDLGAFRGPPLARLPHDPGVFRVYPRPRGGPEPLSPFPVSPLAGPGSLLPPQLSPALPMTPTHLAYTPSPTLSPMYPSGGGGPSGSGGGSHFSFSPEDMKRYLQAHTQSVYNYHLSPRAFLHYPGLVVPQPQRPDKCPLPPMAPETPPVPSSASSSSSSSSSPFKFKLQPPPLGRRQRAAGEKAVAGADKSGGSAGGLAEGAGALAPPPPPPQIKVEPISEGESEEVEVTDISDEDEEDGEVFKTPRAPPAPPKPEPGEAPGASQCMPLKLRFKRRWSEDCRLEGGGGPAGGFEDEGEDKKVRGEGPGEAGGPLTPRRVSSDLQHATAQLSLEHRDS
An outline of the steps:
as §1

The target of a further assay is T8, ETV3L (Homo sapiens, UniProt Q6ZN32 1-361).
T8 sequence: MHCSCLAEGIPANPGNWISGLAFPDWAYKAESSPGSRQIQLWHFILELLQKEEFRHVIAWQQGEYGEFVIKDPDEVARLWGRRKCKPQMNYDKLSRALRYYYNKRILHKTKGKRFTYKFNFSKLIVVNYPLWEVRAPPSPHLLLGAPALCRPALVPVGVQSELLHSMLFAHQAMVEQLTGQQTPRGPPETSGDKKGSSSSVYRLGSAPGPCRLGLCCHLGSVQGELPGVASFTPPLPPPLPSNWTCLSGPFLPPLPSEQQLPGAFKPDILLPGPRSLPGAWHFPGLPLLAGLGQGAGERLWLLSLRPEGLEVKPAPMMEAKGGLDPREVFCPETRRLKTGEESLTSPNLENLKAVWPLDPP
A digest of the protocol:
as §1

The target of a further assay is T9, ETS2 (Homo sapiens, UniProt P15036 1-469).
T9 sequence: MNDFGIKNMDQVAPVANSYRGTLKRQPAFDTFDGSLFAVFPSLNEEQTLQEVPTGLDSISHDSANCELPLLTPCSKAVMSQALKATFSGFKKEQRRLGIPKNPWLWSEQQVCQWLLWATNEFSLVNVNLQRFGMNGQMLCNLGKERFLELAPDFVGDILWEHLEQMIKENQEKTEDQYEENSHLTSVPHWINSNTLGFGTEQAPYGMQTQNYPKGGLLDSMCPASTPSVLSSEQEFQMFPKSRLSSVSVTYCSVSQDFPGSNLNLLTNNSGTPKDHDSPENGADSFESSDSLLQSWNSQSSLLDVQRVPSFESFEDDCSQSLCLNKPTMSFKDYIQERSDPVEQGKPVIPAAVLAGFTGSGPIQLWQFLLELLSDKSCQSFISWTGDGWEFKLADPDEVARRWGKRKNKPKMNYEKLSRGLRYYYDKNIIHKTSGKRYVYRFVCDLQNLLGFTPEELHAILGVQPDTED
A digest of the protocol: as §1

Another assay concerns the target T10, SPDEF (Homo sapiens, UniProt O95238 1-335).
T10 sequence: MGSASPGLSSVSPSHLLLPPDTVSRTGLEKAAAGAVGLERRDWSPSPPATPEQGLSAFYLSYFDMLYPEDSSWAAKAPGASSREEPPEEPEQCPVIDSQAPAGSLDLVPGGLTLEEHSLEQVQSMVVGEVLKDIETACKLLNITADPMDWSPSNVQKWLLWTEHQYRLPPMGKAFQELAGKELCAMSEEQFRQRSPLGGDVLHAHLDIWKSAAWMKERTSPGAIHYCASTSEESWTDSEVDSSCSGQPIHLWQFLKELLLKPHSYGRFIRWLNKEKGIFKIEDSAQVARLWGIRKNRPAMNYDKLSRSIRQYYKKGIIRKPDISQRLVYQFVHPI
A digest of the protocol:
as §1

The next assay has as its target T11, ELF5 (Homo sapiens, UniProt Q9UKW6-2 1-255).
T11 sequence: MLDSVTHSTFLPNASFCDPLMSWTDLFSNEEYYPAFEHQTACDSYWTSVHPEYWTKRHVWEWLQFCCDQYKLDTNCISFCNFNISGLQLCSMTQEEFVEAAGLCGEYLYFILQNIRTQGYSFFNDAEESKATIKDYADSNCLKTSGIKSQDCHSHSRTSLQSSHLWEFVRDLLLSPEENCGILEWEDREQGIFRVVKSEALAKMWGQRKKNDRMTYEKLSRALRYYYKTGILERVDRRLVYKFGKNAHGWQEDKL
A digest of the protocol: as §1

The target of a further assay is T12, ETV3 (Homo sapiens, UniProt P41162-2 1-143).
T12 sequence: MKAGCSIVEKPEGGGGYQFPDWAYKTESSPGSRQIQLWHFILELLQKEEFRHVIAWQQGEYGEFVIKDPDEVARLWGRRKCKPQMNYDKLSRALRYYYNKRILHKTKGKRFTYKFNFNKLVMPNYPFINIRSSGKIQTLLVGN
A digest of the protocol: as §1

The target in a further assay is ETV6 (Homo sapiens, UniProt P41212 1-452). A digest of the protocol:
as §1

Sequence of ELF1 (P32519 whole entry): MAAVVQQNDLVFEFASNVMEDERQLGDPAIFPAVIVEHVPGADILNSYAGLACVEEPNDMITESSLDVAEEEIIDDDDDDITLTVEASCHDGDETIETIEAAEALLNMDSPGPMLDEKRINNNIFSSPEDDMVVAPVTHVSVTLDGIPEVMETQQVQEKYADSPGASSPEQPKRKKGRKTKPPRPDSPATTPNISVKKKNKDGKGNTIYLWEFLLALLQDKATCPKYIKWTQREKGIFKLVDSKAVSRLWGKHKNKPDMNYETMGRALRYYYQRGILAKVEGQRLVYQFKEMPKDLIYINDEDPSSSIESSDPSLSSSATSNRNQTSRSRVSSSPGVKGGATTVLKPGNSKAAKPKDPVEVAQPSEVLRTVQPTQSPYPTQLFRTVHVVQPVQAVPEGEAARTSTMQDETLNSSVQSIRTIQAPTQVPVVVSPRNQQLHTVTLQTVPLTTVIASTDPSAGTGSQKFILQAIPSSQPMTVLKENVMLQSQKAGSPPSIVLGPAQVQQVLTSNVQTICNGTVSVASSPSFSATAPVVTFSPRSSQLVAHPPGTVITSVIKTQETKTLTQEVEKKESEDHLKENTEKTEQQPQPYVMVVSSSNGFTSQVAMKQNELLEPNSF
Sequence of ETV6 (P41212 whole entry): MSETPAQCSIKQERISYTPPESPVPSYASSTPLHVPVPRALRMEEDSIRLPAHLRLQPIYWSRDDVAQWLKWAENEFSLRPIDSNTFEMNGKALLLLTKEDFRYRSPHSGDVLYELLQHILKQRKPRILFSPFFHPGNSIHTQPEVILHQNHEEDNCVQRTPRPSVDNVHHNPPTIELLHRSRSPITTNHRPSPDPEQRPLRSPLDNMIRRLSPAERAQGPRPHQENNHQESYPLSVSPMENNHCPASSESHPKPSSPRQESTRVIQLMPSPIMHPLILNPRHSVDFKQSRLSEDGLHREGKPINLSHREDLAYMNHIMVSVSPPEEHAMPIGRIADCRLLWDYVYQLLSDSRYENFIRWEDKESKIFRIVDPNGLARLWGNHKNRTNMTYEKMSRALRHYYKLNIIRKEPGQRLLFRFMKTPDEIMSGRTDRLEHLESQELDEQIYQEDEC
Sequence of ELF4 (Q99607 whole entry): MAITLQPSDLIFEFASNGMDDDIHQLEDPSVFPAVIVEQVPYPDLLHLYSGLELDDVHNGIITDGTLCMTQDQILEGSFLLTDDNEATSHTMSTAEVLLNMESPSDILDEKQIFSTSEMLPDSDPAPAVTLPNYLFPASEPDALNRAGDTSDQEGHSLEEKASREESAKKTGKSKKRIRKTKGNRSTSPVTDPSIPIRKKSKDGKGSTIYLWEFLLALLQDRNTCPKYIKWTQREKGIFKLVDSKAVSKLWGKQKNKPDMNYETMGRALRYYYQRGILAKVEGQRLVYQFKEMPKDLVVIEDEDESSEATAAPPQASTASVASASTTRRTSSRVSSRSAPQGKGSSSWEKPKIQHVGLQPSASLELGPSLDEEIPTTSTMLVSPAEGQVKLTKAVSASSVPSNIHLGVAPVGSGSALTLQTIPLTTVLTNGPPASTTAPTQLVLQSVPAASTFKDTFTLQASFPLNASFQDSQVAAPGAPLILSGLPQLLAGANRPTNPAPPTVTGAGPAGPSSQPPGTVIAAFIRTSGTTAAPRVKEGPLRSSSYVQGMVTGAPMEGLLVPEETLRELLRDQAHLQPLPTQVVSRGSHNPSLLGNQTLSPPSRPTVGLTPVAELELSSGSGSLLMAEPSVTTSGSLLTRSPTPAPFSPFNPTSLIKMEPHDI
Sequence of SPIB (Q01892 whole entry): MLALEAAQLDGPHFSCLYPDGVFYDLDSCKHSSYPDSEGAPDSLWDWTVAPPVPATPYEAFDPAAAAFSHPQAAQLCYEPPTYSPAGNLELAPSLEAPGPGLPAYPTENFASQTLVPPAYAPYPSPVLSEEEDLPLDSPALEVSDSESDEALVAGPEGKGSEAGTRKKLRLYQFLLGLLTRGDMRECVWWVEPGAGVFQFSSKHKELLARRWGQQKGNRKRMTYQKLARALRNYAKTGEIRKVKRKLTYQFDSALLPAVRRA
Sequence of ETV1 (P50549 whole entry): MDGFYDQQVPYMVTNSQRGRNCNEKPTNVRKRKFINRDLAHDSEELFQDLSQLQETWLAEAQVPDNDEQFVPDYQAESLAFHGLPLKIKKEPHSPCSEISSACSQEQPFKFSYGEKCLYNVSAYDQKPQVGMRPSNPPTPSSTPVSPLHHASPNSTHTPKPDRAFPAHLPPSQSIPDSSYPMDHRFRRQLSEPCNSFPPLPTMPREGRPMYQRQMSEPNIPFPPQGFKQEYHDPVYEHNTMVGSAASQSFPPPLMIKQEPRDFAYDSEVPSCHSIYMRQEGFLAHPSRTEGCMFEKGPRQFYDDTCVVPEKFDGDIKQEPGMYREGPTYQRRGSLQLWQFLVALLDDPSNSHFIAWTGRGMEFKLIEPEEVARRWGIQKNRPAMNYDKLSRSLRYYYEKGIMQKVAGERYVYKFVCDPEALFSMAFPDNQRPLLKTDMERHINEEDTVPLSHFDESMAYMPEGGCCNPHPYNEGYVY

For TACCCC, the binding signal with FLI1 was 1.14 fold enrichment (6-mer frequency, TF over GST control); with ELK1 it was 1.11 fold enrichment (6-mer frequency, TF over GST control); with GABPA, 1.16 fold enrichment (6-mer frequency, TF over GST control); in the assay with ERG it was 1.07 fold enrichment (6-mer frequency, TF over GST control); in the assay with ELF1 it was 1.14 fold enrichment (6-mer frequency, TF over GST control); with EHF, 1.12 fold enrichment (6-mer frequency, TF over GST control). In addition, the binding signal with SPI1 is 1.11 fold enrichment (6-mer frequency, TF over GST control); in the assay with SPIB, 1.09 fold enrichment (6-mer frequency, TF over GST control); with FEV it was 1.07 fold enrichment (6-mer frequency, TF over GST control); with ETV5 it was 1.07 fold enrichment (6-mer frequency, TF over GST control); with ELF4, 1.15 fold enrichment (6-mer frequency, TF over GST control); with ETV1 it was 1.06 fold enrichment (6-mer frequency, TF over GST control). Besides, the binding signal was 1.02 fold enrichment (6-mer frequency, TF over GST control) with ERF; 1.1 fold enrichment (6-mer frequency, TF over GST control) with ETV3L; 1.21 fold enrichment (6-mer frequency, TF over GST control) in the assay with ETS2; 1.02 fold enrichment (6-mer frequency, TF over GST control) with SPDEF; 1.12 fold enrichment (6-mer frequency, TF over GST control) with ELF5; 1.09 fold enrichment (6-mer frequency, TF over GST control) with ETV3. Besides, the binding signal with ETV6 was 1.04 fold enrichment (6-mer frequency, TF over GST control).

(Values after article PMC7862700, “An all-to-all approach to the identification of sequence-specific readers for epigenetic DNA modifications on cytosine”.)
